Sampled rows, rich in hits. Any-hit rate of the full collection: about 7%.
USP30 block = human USP30 deubiquitinase inhibition. inhibition, % at 25 µM. purified USP30, Ub-rhodamine cleavage fluorescence. 47,000 compounds, 5.3% hits. Q70CQ3
Target sequence (Q70CQ3 whole entry, looked up): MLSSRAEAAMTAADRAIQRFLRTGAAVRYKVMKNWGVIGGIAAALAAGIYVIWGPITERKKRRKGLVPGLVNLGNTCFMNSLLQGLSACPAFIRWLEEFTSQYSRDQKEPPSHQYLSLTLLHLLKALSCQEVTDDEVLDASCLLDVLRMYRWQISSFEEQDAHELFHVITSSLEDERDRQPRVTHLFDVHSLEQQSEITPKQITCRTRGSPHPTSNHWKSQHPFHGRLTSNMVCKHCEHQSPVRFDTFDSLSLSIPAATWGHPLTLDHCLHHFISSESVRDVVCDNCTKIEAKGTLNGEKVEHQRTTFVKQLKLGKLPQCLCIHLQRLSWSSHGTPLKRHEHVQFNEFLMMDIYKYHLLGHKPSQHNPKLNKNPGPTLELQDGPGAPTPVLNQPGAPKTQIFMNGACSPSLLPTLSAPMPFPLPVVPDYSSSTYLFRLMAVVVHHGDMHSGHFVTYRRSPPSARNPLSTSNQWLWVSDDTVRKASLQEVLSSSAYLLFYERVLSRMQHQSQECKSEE
USP28 block = blocks human USP28 ubiquitin-rhodamine cleavage. Q96RU2. inhibition, % at 25 µM. purified USP28, Ub-rhodamine cleavage fluorescence, 30 min. 47,000 compounds, 3% hits. AID 1645857
* = called active by the depositor; i = inactive. No stated cut-off is given here; in the data, active means inhibition above about 30%; inactive means the rest.

SMILES | USP30 block | USP28 block
Cc1ccc(S(=O)(=O)c2cnc3ccccc3c2N2CCCCCC2)cc1 | 14 | -2
CCOc1ccc(CCNC(=O)CCC(=O)Nc2ccc3nc(N4CCN(C)CC4)cc(C)c3c2)cc1OCC | 54* | 11
Cn1c(CN2CCOCC2)nnc1SCC(=O)Nc1ccc(F)cc1 | -4 | -2
COc1ccccc1NC(=O)COc1cc(CSc2ncccn2)ncc1OC | 24 | 5
CC1CCN(c2cc(C(C)C)nc3nc(-c4cccnc4)nn23)CC1 | 18 | 10
CC(=O)c1c[nH]c(C(=O)N2CCN(Cc3ccccc3)CC2)c1 | -18 | -9
COC(=O)c1sc2ccccc2c1NC(=O)c1ccc(Br)s1 | 19 | 14
O=C(Nc1ccc(F)cc1)C1CCN(C(=O)c2cc(-c3cccnc3)n[nH]2)CC1 | -18 | -14
COc1ccc(NC(=O)CSc2nnc(-c3ccc(F)cc3)c3ccccc23)c(OC)c1 | -9 | 39*
O=C(Nc1ccc(F)cc1)Nc1ccc2ccccc2n1 | 31* | 10
Cc1nn(C)cc1S(=O)(=O)Nc1cnn(Cc2cccc3ccccc23)c1 | -10 | -1
O=C(CN1CCC(S(=O)(=O)c2ccc(-c3ccsc3)cc2)CC1)c1ccc(F)cc1 | -114 | -28
Cc1cccc(-n2ncc(C(=O)NCc3ccccn3)c2C2CCNCC2)c1 | -70 | -12
CCCCCCC(C)/C=C(C)/C=C/C(=O)N[C@H]1CC2(O[C@H]1O)[C@@H]1O[C@@H]1C(=O)[C@@H]1O[C@@H]12 (stereo not given in full) | 42* | 5
O=C(C[C@@H]1CCN2C[C@@H]1CCCOc1ccccc1CN(C(=O)c1cccnc1)CC2=O)N1CCOCC1 | 92* | 86*
O=C(NCCc1ccccc1F)c1cccc(N2C(=O)CCS2(=O)=O)c1 | 14 | 5
C[C@H]1C(=O)N(C)[C@@H]2CCN(C(=O)Nc3ccc4ccccc4c3)[C@@H]2C(=O)N1C | 5 | 0
CN(CC(=O)N1CCOCC1)C(=O)CN1C(=O)NC(C)(c2cc3ccccc3o2)C1=O (stereo not given) | -56 | -26
Nc1c(-c2ccc(Cl)cc2)cnc2cc(-c3ccc(Cl)c(Cl)c3)nn12 | 60* | 24
O=C(Cn1cnc2ccc(Cl)cc2c1=O)N(Cc1ccccc1F)C1CC1 | 14 | 0
Cc1nc(CNC(=O)c2ccc(-c3noc(C4CC4)n3)cc2)no1 | -5 | -9
CCC(=O)Nc1ccc2c(c1)nc(CN1CCCCCC1)n2C | -15 | -6
O=C(Cn1c(=O)[nH]c2ccccc2c1=O)NC1CCCC1 | 26 | 8
O=C(COc1cccc(C(=O)NCc2ccccc2)c1)Nc1ccc(Oc2ccccc2)cc1 | 56* | 20
CCc1ccccc1Nc1cc(C(=O)NCCCN2CCCC2)c2ccccc2n1 | 5 | -7
SMILES | USP30 block | USP28 block
Cc1nn(-c2ccccc2)c(C)c1S(=O)(=O)Nc1ccc(C#N)cc1 | 12 | 4
CC(C)=CCC/C(C)=C/COc1ccc(/C=C2\C(=O)N(O)[C@@H](C)C(=O)N2O)cc1 | 33* | 47*
O=C(Nc1nnc(C2CC2)s1)N1CCCCCC1c1ccncc1 (stereo not given) | 2 | -8
CCOc1ccc(C2=NCCNC3=C2C(c2ccccc2)N(c2ccccc2)C3=O)cc1 (stereo not given) | 54* | 20
CCOC(=O)c1csc(-c2cn(C(C)C)c(=O)n(Cc3ccccc3)c2=O)n1 | -4 | -11
COc1ccc(CNC(=O)CCc2c(C)c3c(C)nn(-c4ccccc4)c3n(C)c2=O)cc1 | 8 | 5
Cc1cccc(O)c1C(=O)OC(C)c1cccc2nc3c(C(=O)O)cc4c(c3nc12)C(C)c1cccc2c1N4c1cccc(C(=O)O)c1N2 (stereo not given) | 101* | 100*
CSc1ccccc1C(=O)Nc1c(C(N)=O)oc2ccccc12 | 0 | 30*
COCCNC(=O)c1cc(-c2cnc(N3CCCC3)nc2)cn1CC1CC1 | -234 | -74
N#Cc1cn2c(nc1-c1ccc(Cl)cc1)nc1ccccc12 | 77* | 71*
CCOc1cc(=O)c(C(=O)Nc2ccc(C#N)cc2)nn1-c1ccccc1 | 0 | -10
CN1CC2CN(S(=O)(=O)c3cccc(Cl)c3)CCN2Cc2ccccc21 (stereo not given) | i | -209
COc1ccccc1CNC(=O)CCn1c(=O)c2ccccc2n(Cc2ccccc2C#N)c1=O | 23 | 12
CCOC(=O)C1(Cc2cc(-c3ccccc3C)no2)CCN(Cc2cccc(O)c2)CC1 | 22 | 5
CC(C)C(=O)Nc1nc2ccc(CCC(=O)NCc3ccc4c(c3)OCO4)cc2s1 | 38* | 23
Cc1ccc(C)c(NC(=O)CCc2c(C)nn(-c3cc(N4CCOCC4)ncn3)c2C)c1 | 34* | 6
Cc1ccc(S(=O)(=O)c2cnc3ccc(F)cc3c2N2CCCCCC2)cc1 | 14 | 6
O=S(=O)(Nc1cccc(-c2nnc(Cc3ccc4c(c3)OCO4)o2)c1)c1ccccc1 | 27 | 32*
COc1ccccc1NC(=O)Nc1ccc(NC(=O)c2ccccc2O)cc1 | 59* | 9
CC(=O)Nc1ccc(S(=O)(=O)N2CCC(CN3CCCCC3)CC2)cc1 | 16 | -2
COc1ccc(CNC(=O)CCc2nnc3n(Cc4ccccc4Cl)c(=O)c4ccccc4n23)cc1 | 40* | 36*
COc1cc(OC)c(C(=O)Nc2cc(S(=O)(=O)N3CCCCC3)ccc2C)cc1OC | -40 | -10
CN(C)S(=O)(=O)c1ccc(C(=O)Oc2ccc(-c3ccc(C#N)cc3)cc2)cc1 | 31* | 3
CCc1nnsc1C(=O)N1CCCC1c1ccnc(NC)c1 (stereo not given) | 8 | 4
CC1(C(=O)O)CC12CC2(C)C(=O)O (stereo not given) | 8 | -5
SMILES | USP30 block | USP28 block
COc1ccc(Nc2c3c(nc4ccc(NC(=O)c5cncc(Br)c5)cc24)CCCC3)cc1OC | -9 | 5
COc1ccccc1NC(=O)c1oc2ccccc2c1NC(=O)c1ccccc1Cl | -33 | 4
Cn1ccc(C(=O)N2[C@@H](c3ccccc3)C[C@@]3(C)[C@H](O)[C@H](O)CCC[C@@H]23)n1 | -93 | -29
COc1ccc(C2c3[nH]c4ccccc4c3C[C@@H]3C(=O)N(CCC4=CCCCC4)CC(=O)N23)c(OC)c1 (stereo not given in full) | -481 | -95
CCn1ncc2ccc(C(=O)NC3CC3)cc21 | -14 | -12
CN1CCN(C(CNS(=O)(=O)c2ccccc2)c2ccc(F)cc2)CC1 (stereo not given) | 0 | -3
CC(=O)c1cc(-c2ccc(F)cc2)n(CC(=O)Nc2cccc(C)c2C)c1C | 73* | 22
O=C(CCC1CCCCC1)Nc1ccccc1C(=O)N1CCOCC1 | 40* | 34*
FC(F)(F)Oc1ccccc1-c1nnc(-c2ccccn2)o1 | -18 | 0
Cn1c(=O)c2c(nc(CN3CCN(c4ccccc4F)CC3)n2Cc2ccccc2Cl)n(C)c1=O | 31* | 15
CCN1CCc2nc(NC(=O)COc3c(Cl)cccc3Cl)sc2C1 | -3 | 12
COc1cc([C@H]2[C@@]3(O)C[C@H]4C[C@]2(O)[C@](O)(C(=O)O4)[C@@H]3C(=O)c2ccccc2)oc(=O)c1 | -14 | 6
Cc1ccc(-c2noc(-c3cn(Cc4ccc(N)cc4)cn3)n2)cc1 | -3 | 4
O=C(NC1CCCC1)C(c1ccc(N2CCOCC2)cc1)N(C(=O)c1ccco1)c1cccc(F)c1 (stereo not given) | 6 | 18
O=S(=O)(c1ccc(S(=O)(=O)N2CCCCC2c2cccnc2)cc1)N1CCOCC1 (stereo not given) | -16 | -5
Cc1cccc(Nc2nccnc2C2CCCN2C(=O)c2cc(C)on2)n1 (stereo not given) | 8 | 4
Cc1noc(C)c1CSc1ncccc1C(=O)Nc1ccnn1Cc1ccccc1 | 14 | 4
Cc1ccc2c(Nc3ccccc3)c(-c3nc(C)no3)cnc2n1 | -27 | 12
